TGFb inhibitor = TGF-b pathway inhibition. actives 1.2% (n = 410,000). HepG2 CAGA-GFP TGF-b/SMAD3 reporter, GFP fluorescence, 18 h; TGF-beta stimulated, 500 pg/mL final. Potency, µM (series often up to 46.1 µM), for the others: at the highest dose activity, negative = inhibition, usual class: inhibitors; further: potency means the concentration at half of the fitted maximal effect; on the % scale 0 is the no-effect control and ±100 the full control effect; nearly all actives have a fitted effect of over 65% in size
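Inhibition was scored as loss of TGF-beta-induced (500 pg/mL final, 18 hours, 37 degrees C) GFP in HEPG2 cells carrying a CAGA-GFP reporter, in DMEM with 1% FBS. Well GFP was summed per cell; Activity was normalised to unstimulated and stimulated DMSO wells, then concentration-response fitting.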
IL1B secr inh = inflammasome signaling inhibition, IL-1 beta readout | activity change, % at 57.5 µM | actives 4.7% (n = 360,000) | THP-1 LPS/ATP IL-1B secretion, AlphaLISA, 16 h; hits give low values | AID 743279; in the data active means activity change below about -50%; inconclusive means mostly about -30% to -49%; further: on the % scale 0 is the no-effect control and ±100 the full control effect
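THP-1 cells pretreated 1 hr with compounds (up to 57.5 uM final), then stimulated with LPS (250 ng/mL final) plus ATP (1.25 mM final); secreted IL-1B measured by AlphaLISA after 16 hr, decreased signal indicating inhibition.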
ASM inhibitor = blocks human secretory acid sphingomyelinase | placental ASM, HMU-PC fluorogenic substrate, 60 min | Potency, µM (top dose mostly 57.5 µM), for the others: at the highest dose activity change, negative = inhibition, actives largely listed as inhibitors | actives 0.006% (n = 340,000) | AID 504937; further: potency means the concentration at half of the fitted maximal effect
Target sequence (P17405 47-631 limits assumed): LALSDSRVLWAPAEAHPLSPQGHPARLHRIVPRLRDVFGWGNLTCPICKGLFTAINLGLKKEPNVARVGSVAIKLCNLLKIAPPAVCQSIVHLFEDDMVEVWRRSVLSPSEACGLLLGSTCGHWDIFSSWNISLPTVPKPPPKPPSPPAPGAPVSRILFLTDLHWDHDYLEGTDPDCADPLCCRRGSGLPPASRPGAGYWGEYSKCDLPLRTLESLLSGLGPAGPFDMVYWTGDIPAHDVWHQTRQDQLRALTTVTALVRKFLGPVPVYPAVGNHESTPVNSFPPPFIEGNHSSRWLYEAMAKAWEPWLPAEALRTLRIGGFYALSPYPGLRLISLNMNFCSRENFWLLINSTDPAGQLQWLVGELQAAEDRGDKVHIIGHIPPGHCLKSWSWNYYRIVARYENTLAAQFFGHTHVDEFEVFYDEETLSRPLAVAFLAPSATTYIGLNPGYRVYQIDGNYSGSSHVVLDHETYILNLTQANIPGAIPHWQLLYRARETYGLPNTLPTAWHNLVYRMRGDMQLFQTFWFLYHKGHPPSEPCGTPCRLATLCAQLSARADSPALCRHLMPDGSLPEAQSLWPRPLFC
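Fluorogenic HMU-PC substrate (9 uM final) is turned over by placental ASM in 60 min at 37 C after a 10 min compound preincubation. Reaction ended by alkaline stop (pH 10), with fluorescence read at 386/447 nm.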
DT40 TDP1 CPT = DT40-hTDP1 cell growth loss with CPT; chicken DT40 Tdp1-/-;hTDP1 cells + 20 nM CPT, ATP luminescence, 48 h; Potency, µM (doses to about 46.2 µM), for inactives: at the top dose activity change, negative = growth inhibition, actives largely listed as inhibitors; AID 686979; actives 12% (n = 420,000); further: potency means the concentration at half of the fitted maximal effect; on the % scale 0 is the no-effect control and ±100 the full control effect; nearly all actives have a fitted effect of over 55% in size
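Cell growth measured by CellTiter-Glo luminescence after a minimum 48 h, 37 C compound exposure with 20 nM CPT in Tdp1-knockout DT40 cells stably expressing hTDP1, seeded 400/well; qHTS titration format.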
HepG2 viability = kills HepG2 cells in TGF-b inhibitor counter-screen. HepG2 CAGA-GFP viability, ATP luminescence, 18 h. Potency, µM (series often up to 46.1 µM), for the others: at the highest dose activity change, negative = cytotoxicity, actives largely listed as cytotoxic. actives 0.76% (n = 410,000); further: potency means the concentration at half of the fitted maximal effect
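CellTiter-Glo luminescence gave cytotoxicity after 18 hours at 37 degrees C. The cells were HepG2 CAGA-GFP in 1% FBS DMEM, stimulated with 500 pg/mL TGF-beta after compound addition. %Activity was normalised to no-cell wells (complete cell-killing) and DMSO (no toxicity), and curves were fitted and classified.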
DT40 TDP1 no CPT = qHTS for Inhibitors of human tyrosyl-DNA phosphodiesterase 1 (TDP1): qHTS in cells in absence of CPT | DT40 Tdp1-/- hTDP1 cells, no CPT, ATP luminescence, 48 h | actives 15% (n = 420,000) | Potency, µM (doses to about 46.2 µM), inactives show at the highest dose activity change, negative = growth inhibition, actives largely listed as inhibitors | AID 686978, 2013; further: potency means the concentration at half of the fitted maximal effect; on the % scale 0 is the no-effect control and ±100 the full control effect; nearly all actives have a fitted effect of over 55% in size
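Chicken DT40 Tdp1-/- cells stably complemented with human TDP1 were seeded at 400 cells/well with DMSO in place of 20 nM camptothecin. After compound pinning, cells grew at least 48 hr at 37 °C; viability read by CellTiter-Glo luminescence.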
* = called active by the depositor; ? = inconclusive; nt = no result given; [ ] = another dose, or the depositor's remark. Compounds with a hit are over-represented: about 19% of the library has one in this group of screens. Unless noted, the call rests on the fitted dose curve; in most records, active means well fitted curve in the direction sought with a large enough effect; inconclusive means small, poorly fitted or top-dose-only effect, or another doubt; inactive means no such curve, though single readings can be large; an effect the other way counts as inactive or inconclusive.

SMILES | TGFb inhibitor | IL1B secr inh | ASM inhibitor | DT40 TDP1 CPT | HepG2 viability | DT40 TDP1 no CPT
COc1ccc(CCNC(=O)CCCn2c(=O)c3ccccc3n(Cc3ccccc3)c2=O)cc1OC | -17% | nt | nt | ? | -7% | 16µM*
COc1ccc(-c2nc3cnc(N(C)C)nc3n(C)c2=O)cc1 | nt | nt | nt | -1% | nt | 10%
CCOc1ccc(NC(=O)C2=NN(c3ccccc3)C(=O)CC2)cc1S(=O)(=O)N1CCCCC1 | -22% | -10 | -3% | ? | -3% | ?
COC(=O)CC(NC(=O)C1CC1)c1ccc2c(c1)OCO2 (configuration not stated) | -1% | -4 | 2% | -9% | -7% | 11%
COc1ccc(CCn2c(C)cc(C(=O)COC(=O)c3cnccn3)c2C)cc1 | -2% | -10 | 2% | -5% | 5% | 12%
O=C(Nc1ccccc1)C1Cc2c(-c3ccc4c(c3)OCO4)ccnc2O1 (configuration not stated) | 19% | ? | nt | ? | -6% | ?
CCCCc1nc2sc3c(SCC(=O)NCc4ccco4)ncnc3c2c2c1CCC2 | 4% | 17 | -9% | 13µM* | -12% | 11µM*
Cc1ccc(C(=O)N/C(=C\c2ccc(Br)cc2)c2nc(=S)[nH][nH]2)cc1 | ? | -79* | ? | ? | 13µM* | ?
Cc1cccc(NC(=S)N=Nc2c(O)n(C)c3ccc(S(=O)(=O)N4CCOCC4)cc23)c1 | -8% | 3 | -17% | 3.7µM* | -7% | 3.3µM*
CC(=O)Nc1ccc(NC(=O)CSc2nccn2Cc2ccc3c(c2)OCO3)cc1 | ? | nt | nt | ? | -46% | ?
CC(C)C(=O)Nc1cccc(C(=O)N2CCCCC2C)c1 (configuration not stated) | -3% | 13 | 6% | 18µM* | 4% | 15µM*
N#CC1=C(N)OC2=C(C(=O)CCC2)C1c1ccccc1 (configuration not stated) | 5% | -9 | 10% | -10% | -5% | 0%
O=C(Nc1ccc(S(=O)(=O)NCC2CCCO2)cc1)c1ccc(Cl)cc1[N+](=O)[O-] (configuration not stated) | -23% | -25 | -1% | 8.2µM* | -10% | ?
O=C(Nc1ccccc1F)Nc1ccccc1Br | -1% | 0 | 6% | -25% | -9% | ?
COc1ccc(N2CCN(C(=O)CCS(=O)(=O)c3ccc(C)cc3)CC2)cc1 | -22% | -2 | -3% | ? | -8% | -29%
COc1ccc(CNC(=O)C(c2cccs2)N(Cc2ccco2)C(=O)Cc2cccs2)cc1 (configuration not stated) | -2% | ? | -3% | ? | -3% | 23µM*
CCc1noc(-c2ccc(N3CCC(C)CC3)c([N+](=O)[O-])c2)n1 | ? | nt | nt | 18µM* | -20% | ?
O=C(CN1CCN(c2ccccn2)CC1)Nc1ccc(Cl)c(C(F)(F)F)c1 | 8% | -9 | -5% | 18µM* | 30% | 18µM*
COCCCNC(=S)NC(=O)c1ccc(C)cc1 | 22% | 0 | 1% | 0% | -3% | 18µM*
NS(=O)(=O)c1cc(C(=O)OCC(=O)Nc2ccc(N3CCCCC3)cc2)ccc1Cl | 24% | -2 | 0% | -26% | -1% | 19%
O=C(N/C(=C\c1ccc(Cl)cc1)C(=O)N1CCOCC1)c1ccc([N+](=O)[O-])cc1 | -27% | 27 | -3% | -8% | -23% | -15%
Cc1ccc(-n2cc(-c3ccccc3)nc2S(=O)(=O)CC(=O)Nc2ccc(F)cc2)cc1 | ? | nt | nt | 23µM* | -40% | ?
C/C(=C\c1ccccc1)C(=O)N1CCN(c2cccc(C(F)(F)F)c2)CC1 | ? | -65* | -7% | 6% | -31% | -8%
Cc1ccc(CNC(=O)Cn2ncc3c([nH]c4ccc(C)cc43)c2=O)cc1 | ? | nt | nt | -4% | 1% | -2%
Cc1cc(C)c(S(=O)(=O)/N=C2\C=C(NS(=O)(=O)c3ccccc3)C(=O)c3ccccc32)c(C)c1 | -1% | 30 | -10% | ? | 0% | -18%
SMILES | TGFb inhibitor | IL1B secr inh | ASM inhibitor | DT40 TDP1 CPT | HepG2 viability | DT40 TDP1 no CPT
CCNC(=O)C1Cc2cc(S(=O)(=O)N3CCCC3)ccc2N1C(C)=O (configuration not stated) | 5% | -8 | -1% | -10% | 0% | 10%
Cc1ccc(C)c(N2C(=O)N(Cc3cccc(C(F)(F)F)c3)c3ccccc3S2(=O)=O)c1 | -13% | nt | nt | ? | -30% | ?
COC(=O)c1cc(=O)nc(NN=C2CCCCC2)s1 | 9% | 10 | nt | 1% | 2% | 1%
Cc1cc(C)c(C#N)c(Sc2nc(C)c([N+](=O)[O-])c(C)c2C#N)n1 | ? | ? | nt | 3.7µM* | 13µM* | 5.8µM*
Cc1ncc2c(c1CNC(=O)c1ccccc1F)CCN(C(=O)c1ccc3c(c1)OCCO3)C2 | nt | nt | nt | 0.058µM* | nt | 0.13µM*
CCN(C(=O)COC(=O)c1ccc(=O)n(Cc2ccccc2)n1)C1CCCCC1 | -23% | 4 | 2% | -5% | -2% | -9%
Cc1ccccc1C(=O)NCCNC(=O)c1ccco1 | -5% | -12 | -3% | 18% | -26% | 5%
Cc1cc(C(=O)Cn2nnc(-c3ccc(Cl)cc3)n2)c(C)n1CC1CCCO1 (configuration not stated) | ? | -71* | -7% | 12µM* | -1% | ?
O=C(CCc1nc2ccccc2c(=O)[nH]1)N1CCN(S(=O)(=O)c2ccccc2Br)CC1 | -29% | -20 | -1% | 21µM* | -39% | ?
CCOc1ccccc1C(=O)NC(C)c1ccc2c(c1)OCO2 (configuration not stated) | 10% | 17 | -1% | 18µM* | -3% | ?
O=C(OCC(=O)N1CCN(c2ccccc2)CC1)c1cc(Cl)ccc1[N+](=O)[O-] | 6% | -3 | -3% | -18% | -7% | -11%
CCOC(=O)C1CCN(C(=S)Nc2cc(OC)c(OC)cc2C(=O)OC)CC1 | -6% | 10 | -1% | -25% | -1% | -12%
CC1(C(=O)Nc2cccc(OC(F)(F)F)c2)Cc2c(-c3ccc4c(c3)OCO4)ccnc2O1 (configuration not stated) | ? | 90 | nt | 21µM* | -30% | ?
COC(=O)c1cc(C(=O)Nn2cnnc2)cc([N+](=O)[O-])c1 | -8% | 4 | 0% | 1% | 15% | 0%
